Laboratory results published in PubChem BioAssay (NCI).
Where “and” joins values, the source holds several entries; their conditions need not be identical. Equal values may be shown once. Compounds without any hit were thinned out: in the full panel of roughly 83,000, 20% have a hit.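 Method: cells in 96-well plates; compound added at one concentration; 48 h incubation; percent growth measured; values under 10 scored active.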 Calls of active or inactive are those of the source.

Assays:
Assay in all cases: NCI-60 one-dose screen, 48 h (100 = growth as untreated, 0 = no growth, -100 = all killed)
Conditions in all cases: 10 µM unless noted
[1] = tested on: SR leukemia
[2] = tested on: RPMI-8226 leukemia
[3] = tested on: OVCAR-8 ovarian
[4] = tested on: OVCAR-5 ovarian
[5] = tested on: SK-OV-3 ovarian
[6] = tested on: IGROV1 ovarian
[7] = tested on: OVCAR-3 ovarian
[8] = tested on: HS 578T breast
[9] = tested on: NCI/ADR-RES ovarian
[10] = tested on: OVCAR-4 ovarian

SMILES | growth [1] | growth [2] | growth [3] | growth [4] | growth [5] | growth [6] | growth [7] | growth [8] | growth [9] | growth [10]
CC(C)(C)C1=CC(=O)C(C(C)(C)C)=CC1=O | 78.9% (inactive) and 97% (inactive) | 86.9% (inactive) and 102% (inactive) | 91.5% (inactive) and 96.5% (inactive) | 109% (inactive) | 93.6% (inactive) and 102% (inactive) | 95.5% (inactive) and 110% (inactive) | 111% (inactive) and 110% (inactive) | 104% (inactive) | 108% (inactive) | 
Nc1ccc(O)c(C(=O)O)c1 | 99.8% (inactive) | 65% (inactive) and 108% (inactive) | 99.2% (inactive) and 106% (inactive) and 109% (inactive) | 121% (inactive) and 102% (inactive) and 91.1% (inactive) | 105% (inactive) and 106% (inactive) and 119% (inactive) |  |  | 112% (inactive) | 103% (inactive) and 111% (inactive) and 93.9% (inactive) | 84% (inactive) and 105% (inactive) and 108% (inactive)
CC1=CC(=O)C=CC1=Nc1ccc(N(C)C)cc1 | 29.3% (inactive) | 66.5% (inactive) and -4.07% (active) | 85.7% (inactive) and 52% (inactive) | 140% (inactive) and 83.9% (inactive) | 94.2% (inactive) and 71.8% (inactive) |  | 69.4% (inactive) and -93.6% (active) |  | 78.1% (inactive) and 37.9% (inactive) | 44.9% (inactive) and 21.1% (inactive)
CC1(CO)CCCC1NCCNC1CCCC1(C)CO (centres undefined) | 95.9% (inactive) | 102% (inactive) and 97% (inactive) | 97.8% (inactive) and 102% (inactive) | 110% (inactive) and 98.9% (inactive) | 111% (inactive) and 101% (inactive) | 115% (inactive) and 107% (inactive) | 128% (inactive) and 112% (inactive) | 112% (inactive) and 106% (inactive) | 105% (inactive) and 107% (inactive) | 
Cc1onc(-c2c(F)cccc2Cl)c1-c1ncc(-c2ccc(Cl)cc2)o1 | 11% (inactive) | 26.2% (inactive) and 23.4% (inactive) | 55.7% (inactive) and 35.5% (inactive) | 73.5% (inactive) and 68.1% (inactive) | 71% (inactive) and 61.4% (inactive) | 49.1% (inactive) and 33.3% (inactive) | 63.4% (inactive) and 45.9% (inactive) |  | 57.4% (inactive) and 27.2% (inactive) | 
CCOC(C)=N | 87.4% (inactive) | 92.7% (inactive) | 109% (inactive) | 102% (inactive) | 97% (inactive) | 151% (inactive) | 110% (inactive) | 150% (inactive) | 109% (inactive) | 
CCCCCCC(C)CC1=C(O)c2ccccc2C(=O)C1=O (centres undefined) | 61.7% (inactive) | 37.6% (inactive) | 56.6% (inactive) | 62.4% (inactive) | 78% (inactive) |  | 46.5% (inactive) | 75.3% (inactive) | 50.2% (inactive) | 46.3% (inactive)
CNc1ccc(Cl)cc1S(=O)(=O)c1ccccc1[N+](=O)[O-] | 86.3% (inactive) and 88.2% (inactive) | 87.3% (inactive) | 105% (inactive) | 90.2% (inactive) and 105% (inactive) | 120% (inactive) and 110% (inactive) |  | 105% (inactive) and 104% (inactive) |  | 36.7% (inactive) and 90.6% (inactive) | 87.6% (inactive) and 60.6% (inactive)
O=[N+]([O-])c1cccc2ccc(N/N=C/c3ccccc3O)nc12 | 60.4% (inactive) | 6.55% (active) and 93.4% (inactive) | 91.9% (inactive) and 95% (inactive) | 113% (inactive) and 116% (inactive) | 108% (inactive) and 111% (inactive) |  | 40.5% (inactive) and 101% (inactive) | 83.6% (inactive) and 98.7% (inactive) | 59% (inactive) and 106% (inactive) | 93.3% (inactive) and 100% (inactive)
O=c1[nH]c(=S)[nH]n1C(=S)n1[nH]c(=S)[nH]c1=O | 99.7% (inactive) | 99% (inactive) | 101% (inactive) | 105% (inactive) | 109% (inactive) | 101% (inactive) | 110% (inactive) | 98.5% (inactive) | 95.2% (inactive) | 
CC(C)(C)OC(=O)CC1(O)CCCCC1 | 105% (inactive) | 107% (inactive) | 108% (inactive) | 115% (inactive) | 105% (inactive) |  | 108% (inactive) | 102% (inactive) | 107% (inactive) | 97.9% (inactive)
CCC(C)(O)CCC(C)(O)CC (centres undefined) | 97.4% (inactive) | 108% (inactive) | 102% (inactive) | 114% (inactive) | 99% (inactive) | 103% (inactive) | 107% (inactive) |  | 99.2% (inactive) | 
C/C=C(/C(=O)NC(N)=O)C(C)C | 88.7% (inactive) | 113% (inactive) | 96.2% (inactive) | 116% (inactive) | 99.4% (inactive) | 114% (inactive) | 104% (inactive) | 107% (inactive) | 107% (inactive) | 
Cc1cnc(N)s1 | 101% (inactive) | 95.9% (inactive) | 92.8% (inactive) | 90.7% (inactive) | 89.7% (inactive) | 103% (inactive) | 105% (inactive) | 89.4% (inactive) | 101% (inactive) | 
Cc1c(Cl)cc(Cl)c(N)c1Cl | 117% (inactive) | 98.1% (inactive) | 104% (inactive) | 107% (inactive) | 101% (inactive) |  | 112% (inactive) | 95.3% (inactive) | 105% (inactive) | 108% (inactive)
CC(O)CCNC(c1ccccc1)C(O)c1ccccc1 (centres undefined) | 105% (inactive) | 89.7% (inactive) | 104% (inactive) | 109% (inactive) | 107% (inactive) | 95.9% (inactive) | 132% (inactive) | 110% (inactive) | 110% (inactive) | 
CC1(C)OC(=O)C(=Cc2ccc(C#N)cc2)C(=O)O1 | 93.5% (inactive) and 89% (inactive) | 101% (inactive) and 103% (inactive) | 94.5% (inactive) and 97.8% (inactive) | 107% (inactive) and 113% (inactive) | 104% (inactive) and 106% (inactive) |  | 111% (inactive) and 105% (inactive) | 99.3% (inactive) and 104% (inactive) | 106% (inactive) and 110% (inactive) | 115% (inactive) and 98.3% (inactive)
C=CCN1C(=O)c2ccccc2C1=O | 99.9% (inactive) | 92.9% (inactive) | 97.5% (inactive) | 102% (inactive) | 105% (inactive) | 98.7% (inactive) | 110% (inactive) | 99.8% (inactive) | 96% (inactive) | 
OC(CC(c1ccccc1)c1cccc2ccccc12)(c1ccccc1)c1ccccc1 (centres undefined) | 94.9% (inactive) and 63.1% (inactive) | 88.4% (inactive) and 67.4% (inactive) | 72.8% (inactive) and 87.1% (inactive) | 92.1% (inactive) and 89.9% (inactive) | 85.4% (inactive) and 93.1% (inactive) | 88.6% (inactive) and 84.8% (inactive) | 94.1% (inactive) and 90.6% (inactive) | 84.4% (inactive) and 86.6% (inactive) | 76.2% (inactive) and 70.3% (inactive) | 
CCC(C)NC(=O)c1ccccc1C (centres undefined) | 111% (inactive) | 105% (inactive) | 102% (inactive) | 79.6% (inactive) | 97.5% (inactive) | 94.1% (inactive) | 110% (inactive) | 96.8% (inactive) | 92.7% (inactive) | 
Nc1c(S(=O)(=O)O)cc(Br)c2c1C(=O)c1ccccc1C2=O | 93.8% (inactive) and 91.4% (inactive) | 96.7% (inactive) and 104% (inactive) | 106% (inactive) and 92.1% (inactive) | 113% (inactive) and 101% (inactive) | 85.6% (inactive) and 102% (inactive) | 105% (inactive) and 88.9% (inactive) | 102% (inactive) and 121% (inactive) | 112% (inactive) and 94.3% (inactive) | 108% (inactive) and 115% (inactive) | 
COC(=O)c1nc(=S)[nH]c(C(=O)OC)c1C(=O)c1ccc(OC)cc1 | 105% (inactive) | 111% (inactive) | 109% (inactive) | 103% (inactive) | 149% (inactive) |  | 119% (inactive) | 76.1% (inactive) | 99.8% (inactive) | 112% (inactive)
O=C1Cc2ccccc2C(=O)N1 | 30.4% (inactive) | 48.9% (inactive) | 56.2% (inactive) | 96.1% (inactive) | 98.9% (inactive) | 76.8% (inactive) | 76.3% (inactive) | 103% (inactive) | 91.8% (inactive) | 
CCOC(=O)c1ccncc1 | 101% (inactive) | 106% (inactive) | 112% (inactive) | 107% (inactive) | 105% (inactive) |  | 105% (inactive) | 101% (inactive) | 110% (inactive) | 117% (inactive)
N=C(N=C(N)N)N1CCOCC1 | 103% (inactive) | 113% (inactive) and 107% (inactive) | 105% (inactive) and 106% (inactive) |  | 101% (inactive) and 104% (inactive) | 100% (inactive) and 109% (inactive) | 114% (inactive) and 107% (inactive) | 105% (inactive) and 100% (inactive) | 105% (inactive) and 98.8% (inactive) | 95.4% (inactive) and 108% (inactive)
C/C(=C\c1ccccc1)C(O)C(=O)c1nc2ccc([N+](=O)[O-])cc2[nH]c1=O (centres undefined) | 102% (inactive) | 90.2% (inactive) | 96.6% (inactive) |  | 105% (inactive) | 102% (inactive) | 113% (inactive) | 94.7% (inactive) | 87.7% (inactive) | 114% (inactive)
